The text below walks through data of PubChem BioAssay (NCATS).

Records with an inconclusive call do not appear. A number with no mark means an inactive call. Active and inactive are the calls of the source. The call rests on the fitted dose curve; in most records, active means well fitted inhibition curve with a large enough effect; inconclusive means small, poorly fitted or top-dose-only effect; inactive means flat fitted curve, though single readings scatter. Where a SMILES comes first, the peptide text is derived from it. Bridges are numbered along the chain shown (N, C = ends). [ ]: non-standard residue; d: D form. hArg = N=C(N)NCCCC[C@H](N)C(=O)O; Mpa = O=C(O)CCS
Potency means the concentration at half of the fitted maximal effect.

For this assay, the system named is AA1029. The experiment in a line: qHTS profiling for inhibitors of Plasmodium falciparum proliferation (AID 504749). Further: nearly all actives have a fitted effect of over 60% in size.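 On activity, negative = inhibition: 0% = DMSO vehicle and full inhibition = artemisinin control.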 The note with it: P. falciparum in erythrocytes, SYBR Green DNA, 72 h; series mostly up to 28.7 µM; activity, negative = inhibition: at the top concentration. The procedure, abridged:
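Parasite proliferation within erythrocytes, 72 h exposure. Endpoint: SYBR Green I fluorescence after overnight lysis at room temperature. Controls: 0.29 uM artemisinin, DMSO.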
A general note: In qHTS, concentration-response curves come from the screen itself.
As for `COc1ccc2cc(CCC(C)=O)ccc2c1`, the “activity, negative = inhibition” value was -5.37% [at 12.8 µM].

For the molecule `O=C(c1ccccc1)C(O)c1ccccc1` (stereo unspecified), the “activity, negative = inhibition” value is -6.09%.

For `CCCCCCCC(=O)OCC(COC(=O)CCCCCCC)OC(=O)CCCCCCC`, the “activity, negative = inhibition” value was 7.13%.

Regarding `COc1nccnc1NS(=O)(=O)c1ccc(N)cc1`, the “activity, negative = inhibition” value is -0.641%.

On to `Nc1ccc(S(=O)(=O)c2ccc(N)cc2)cc1`, for which the “activity, negative = inhibition” value was -2.04%.

As to `O=C(O)c1ccc(OCCCOc2ccc(C(=O)O)cc2)cc1`, the “activity, negative = inhibition” value was 2.35%.

For `Cc1c(NC(=O)c2cccnc2)c(=O)n(-c2ccccc2)n1C`, the “activity, negative = inhibition” value was 3.17% [at 12.8 µM].

On to `Cc1cccc(C)c1NC(=O)CC12CCCN1CCC2`, for which the “activity, negative = inhibition” value was -15.9%.

Consider `C[C@H]1COc2c(C3(N)CC3)c(F)cc3c(=O)c(C(=O)O)cn1c23`, for which the “activity, negative = inhibition” value is -1.47%.

For `CC(C)=CCC/C(C)=C/CO`, the “activity, negative = inhibition” value was -2.51%.

`CC(=O)Oc1cccc(O)c1`: the “activity, negative = inhibition” value is 1.86%.

`COc1ccc(C(=O)NCc2ccc(OCCN(C)C)cc2)cc1OC`: the “activity, negative = inhibition” value was 9.33%.

In the case of `CCOc1cc(NC(C)=O)ccc1C(=O)OC`, the “activity, negative = inhibition” value was 3.03%.

With `NC(=O)[C@@H]1CSSCCC(=O)N[C@@H](CCCCN=C(N)N)C(=O)NCC(=O)N[C@@H](CC(=O)O)C(=O)N[C@@H](Cc2c[nH]c3ccccc23)C(=O)N2CCC[C@H]2C(=O)N1` ([Mpa][hArg]GDWPC-NH2; disulfide 1-7), the “activity, negative = inhibition” value was -1.57%.

Regarding `Cc1[nH]c(C)c(Cl)c(=O)c1Cl`, the “activity, negative = inhibition” value was -7.49%.

As to `CC(=O)OC[C@H]1O[C@@](COC(C)=O)(O[C@H]2O[C@H](COC(C)=O)[C@@H](OC(C)=O)[C@H](OC(C)=O)[C@H]2OC(C)=O)[C@@H](OC(C)=O)[C@@H]1OC(C)=O`, the “activity, negative = inhibition” value is -10.1%.

Take `CC(=O)N[C@@H](Cc1ccc(O)cc1)C(=O)O`: the “activity, negative = inhibition” value is 7.5%.

Consider `C[C@@H]1O[C@@H](OC[C@H]2O[C@@H](Oc3c(-c4ccc(O)c(O)c4)oc4cc(O)cc(O)c4c3=O)[C@H](O)[C@@H](O)[C@@H]2O)[C@H](O)[C@H](O)[C@H]1O`, for which the “activity, negative = inhibition” value is 9.8%.

In the case of `CC(CSC(=O)c1ccccc1)C(=O)N1C[C@@H](Sc2ccccc2)C[C@H]1C(=O)O` (stereo partly specified), the “activity, negative = inhibition” value was -4.38%.

On to `O[C@@H]1CO[C@H]2[C@@H]1OC[C@@H]2O`, for which the “activity, negative = inhibition” value is 2.59%.

For the molecule `O=C1C(c2[nH]c3ccccc3c2O)=Nc2ccccc21`, the “activity, negative = inhibition” value is -23.5%.

With `NC(=O)CCCCC1CCSS1` (stereo unspecified), the “activity, negative = inhibition” value was 7.33%.

On to `Cc1c(I)c(=O)n(-c2ccccc2)n1C`, for which the “activity, negative = inhibition” value was 6.24%.

As to `NCc1ccc(S(N)(=O)=O)cc1`, the “activity, negative = inhibition” value was 6.05% [at 12.8 µM].

For the molecule `O=C(O)CCCCC1CCSS1` (stereo unspecified), the “activity, negative = inhibition” value is 12.6%.

As for `CCS(=O)(=O)CCn1c([N+](=O)[O-])cnc1C`, the “activity, negative = inhibition” value is 0.812% [at 12.8 µM].

For `COc1ccc(NS(=O)(=O)c2ccc(N)cc2)nn1`, the “activity, negative = inhibition” value was 4.36% [at 12.8 µM].

In the case of `CCCCCCCCCCOc1cc2c(=O)c(C(=O)OCC)c[nH]c2cc1OCC`, the Potency is 2.5 nM (active).

As for `O=C(OOC(=O)c1ccccc1)c1ccccc1`, the “activity, negative = inhibition” value was 11.3%.

For the molecule `CCCCCCCCCCC(CO)CCCCCCCC` (stereo unspecified), the “activity, negative = inhibition” value is 16.6%.

For the molecule `CN(C/C=C/C#CC(C)(C)C)Cc1cccc2ccccc12`, the “activity, negative = inhibition” value was -18.8%.
